# Reference: ChEMBL document CHEMBL3988442, “University of Dundee, Small-Polar-MMV Screening Library” (2021)
# In all, about 53,000 compounds went through this assay and about 900 (1.7%) showed an effect of 50% or more. For the sample, strong results were picked, then their nearest neighbours and some compounds at random.
# Tested on: Mycobacterium tuberculosis
# Assay: Cornell - Phenotypic assay to identify agents that inhibit growth of Mycobacterium tuberculosis
# Type: functional
# Parameters: scale not given: direction of the effect not stated beside the values
# Conditions: 10 mM as filed; unlikely as a test dose
row,Structure (SMILES),Percent Effect [%]
1,Cc1noc(C(C)N2CCc3[nH]c4ccc(Cl)cc4c3C2)n1 (configuration not stated),63.72
2,O=C(CCc1cc2n(n1)CCCNC2)NCCS(=O)(=O)N1CCCC1,-51.2
3,O=C(O)c1ccc(S(=O)(=O)Nc2c(F)cccc2-n2cccn2)cc1,7.087
4,COC(=O)c1ccc(N2CCC(c3ccccc3)CC2)nn1,26.44
5,COc1ccc(CNC(C)c2cccc(Cl)c2)c(OC)c1OC (configuration not stated),-6.089
6,Cc1nn(C)c(C)c1C1CCCN1CCCC#N (configuration not stated),-3.092
7,Cc1cc(O)cc(=O)n1CCCC(=O)Nc1n[nH]c2cc(Br)ccc12,104.6
8,COc1ccc(NC(=O)N2CCC(c3noc(C)n3)CC2)cc1C,55.08
9,O=C(Cc1cccc(O)c1)N1CCCC(O)(CN2CCCC2)CC1 (configuration not stated),-1.621
10,CCN(CC)CCn1c(=O)oc2ccccc21.Cl,61.39
11,CN1CC2(CCCN(Cc3cccc(CCN)c3)C2)OC1=O (configuration not stated),4.729
12,O=C(CNc1ccc(OC2CCOC2)cc1)NCc1cccs1 (configuration not stated),8.02
13,CCc1c(O)nc(SC(C)CC)n(-c2ccccc2)c1=O (configuration not stated),96.76
14,COCCN1CCC(CNC(=O)c2ccnc(-n3ccnc3)c2)CC1,-23.45
15,O=C(c1cnco1)N1CCC(Cc2cnc3ccccc3c2)CC1,64.83
16,Cl.O=C(NCCO)c1sc2ncccc2c1C1CNCCO1 (configuration not stated),5.786
17,Cc1c(-c2cccs2)nn2c(O)c3c(nc12)CN(C(=O)C1CC1)C3,54.87
18,O=C(CCc1cccc(F)c1F)N1CCCC(n2cncn2)C1 (configuration not stated),5.232
19,CCC(CN1CCCC1)NC(=O)C1(c2ccc(F)cc2)CC1 (configuration not stated),38.36
20,O=C(c1cscn1)N1CC[C@H]2[C@@H]1CCC(=O)N2c1ccccc1,102.6
21,CN1CCOC(C)(C(=O)N2CCN(C3CCCC3)CC2)C1 (configuration not stated),-58.81
22,Cn1ccc(-c2cc(C(=O)N3CCC(C(N)=O)CC3)c3ccccn23)n1,11.2
23,CC1=N[C@@]2(CC[C@@H]3CN(C(=O)NCc4ccccc4C)C[C@@H]32)C(=O)N1,15.83
24,Fc1cnc(N2CCO[C@H]3[C@H](OCC4CCOCC4)CC[C@@H]32)nc1.O=C(O)C(F)(F)F,-12.23
25,Cc1ccc(C)c(S(=O)(=O)NCCNc2ccc(-n3cccc3)nn2)c1,29.41
26,Cc1cc(C)n(C2CN(Cc3noc(C4CC4)n3)C2)n1,7.043

row,Structure (SMILES),Percent Effect [%]
1,Cc1cc(N2CCCC2c2nnc3n2CCCCC3)nc(N)n1 (configuration not stated),-31.59
2,O=C(CCN1CCCO1)N1CC[C@@H](c2ccc3ccccc3c2)[C@H](O)C1,5.243
3,CNC(=O)Nc1cnc2cc(Cl)ccc2c1O,-22.82
4,COc1cccc(CNc2ccc(F)c(Cl)c2)c1O,58.04
5,CNC(=O)[C@H]1C[C@@H]2CN(C(=O)c3ccc(C)o3)C[C@@H]2N1S(C)(=O)=O,18.79
6,COc1cccc(S(=O)(=O)N2CCOC(C)(C(N)=O)C2)c1 (configuration not stated),8.35
7,CN(Cc1ccncc1)c1cncc(Br)c1,-1.215
8,CCc1csc(C2CCCN(C(=O)c3ccc(=O)n(CC)n3)C2)n1 (configuration not stated),-10.64
9,O=C(c1cc(-n2cnnn2)ccc1Cl)N1CCCCCC1,22.48
10,CN1CCCC(c2ccc(N3CCOCC3)cn2)C1.Cl (configuration not stated),35.11
11,CC(=O)NCCNC(=O)CCn1c(C)cc2ccccc21,15.36
12,CNc1cc(C2CCCN2C(=O)c2ccc(=O)[nH]n2)ccn1.O=CO (configuration not stated),2.671
13,CCc1ccc(O)c(C(=O)N2CCN(CC(=O)N(CC)CC)CC2)c1,-14.81
14,CCc1cnc(N2CC[C@H]3[C@@H]2CCC(=O)N3c2cccnc2)nc1.O=C(O)C(F)(F)F.O=C(O)C(F)(F)F,5.714
15,COc1cccc(CN2CC[C@H](NC(C)=O)[C@@H](O)CC2)c1F,-15.13
16,O=C(COc1ccccc1)N1CCCC1c1ccc[nH]1 (configuration not stated),85.82
17,COc1ccc(-c2nnc(SC(C)C(=O)NC3CCCC3)[nH]2)c(OC)c1 (configuration not stated),-11.32
18,CC(C)N1CCCC1c1cc(CCO)[nH]n1 (configuration not stated),11.54
19,Cn1ncc(Cl)c1C(=O)N1CCc2nc3sccc3c(=O)n2CC1,-13.36
20,CS(=O)(=O)NCc1ncn2c1CN(C(=O)C1CCCO1)CCC2 (configuration not stated),5.323
21,O=C(CCc1ccsc1)Nc1cccnc1N1CCCC1,8.029
22,COC(=O)c1ccc(C(=O)NCc2ccc(Br)cc2)cn1,95.13
23,c1cc2n(n1)CC(CNCc1ccc(OC3CCCC3)nc1)CN2 (configuration not stated),-62.66
24,COc1ncccc1CN1Cc2nccn2CC(CN2CCCC2)C1 (configuration not stated),6.883
25,CN(C)c1ncc(NC(=O)N2CCC(CN3CCCC3)C2)cn1 (configuration not stated),-23.44
26,Cc1nccc(-c2cccc(NCC(=O)N3CCNC(=O)C3)c2)n1,4.567

row,Structure (SMILES),Percent Effect [%]
1,O=C(c1ccccn1)N1CCC(Oc2ncccc2Cl)CC1,37.07
2,O=C(COc1ccc2c(c1)CCC2)N1CCCC1c1ccc[nH]1 (configuration not stated),107.5
3,CC(C)Nc1cc(-c2c[nH]nc2C2CCN(C(=O)C3CCC3)C2)ccn1 (configuration not stated),58.28
4,COc1cccc(CN2CCCCCC2c2cccs2)c1OC (configuration not stated),35.04
5,COc1cccc(NC(=O)C2CC(=O)n3cnnc3S2)c1 (configuration not stated),106.8
6,O=C(Nc1ccc(Br)cc1F)c1ccc(N2CCOCC2)nn1,-1.334
7,Cn1cc(NC(=O)N2CCC(NS(C)(=O)=O)CC2)ccc1=O,73.41
8,COc1cc(C(=O)NS(=O)(=O)c2ccc(C#N)cc2)ccc1C,-19.49
9,CCc1nccn1C1CCCN(C(=O)c2cn3c(C)cccc3n2)C1 (configuration not stated),3.072
10,Cn1cnnc1CN1CCC2(CCCN(C3CCCCC3)C2=O)C1 (configuration not stated),8.326
11,OCC1(Cc2ccc(Cl)cc2)CCN(Cc2ccccc2O)CC1,19.16
12,CC(=O)NC1CCN(C(=O)Nc2cccc(C(F)(F)F)c2)CC1,20.69
13,COc1cc(N2CCC3(CCN(Cc4csc(C)n4)C3)CC2)ncn1.O=C(O)C(F)(F)F,24.59
14,CC(C)C(Sc1nnnn1C1CC1)C(=O)NCc1ccccc1 (configuration not stated),-5.783
15,CS(=O)(=O)NCCNCc1ccc(Br)s1.Cl,-4.859
16,COC(=O)c1cnc(C(=O)N(c2ccc(OC)c(F)c2)C(C)C)cn1,77.94
17,Cc1noc(C)c1CN1C[C@H](C)[C@]2(CCN(Cc3cccnc3)C2=O)C1.O=C(O)C(F)(F)F.O=C(O)C(F)(F)F,-5.753
18,Cc1cc(NC(=O)C(C)N2CCN(c3ccccc3F)CC2)no1 (configuration not stated),2.813
19,Cc1[nH]ccc1C(=O)N1CCOCC12CCCC2,102.6
20,CCCC1(CO)CCCN(c2ncnc3c2c(C)nn3C)C1 (configuration not stated),-13.93
21,Cc1nc(C)c(C(=O)N2CCc3nnc(C4CCCCN4C)n3CC2)o1 (configuration not stated),19.3
22,CC(C)(O)C1CCCN(C(=O)Nc2nc(-c3ccccc3)ns2)C1 (configuration not stated),24.52
23,COc1cccc(N2CCN(CC(O)c3cc(C)ccc3C)CC2)c1 (configuration not stated),-17.91
24,Cc1cc(C)n2c(CNCc3ccc(OC(F)F)cc3)cnc2n1,-7.615
25,COc1cc(CNC(=O)c2csc(Br)c2)ccn1,5.577
26,NC(=O)CN(Cc1ccc(Br)cc1)C(=O)c1ccccn1,-15.26

row,Structure (SMILES),Percent Effect [%]
1,O=C(O)C(F)(F)F.O=C(c1ccccc1F)N1CCC2(CC1)CC(Oc1ccccn1)CO2 (configuration not stated),20.39
2,c1ccc(-c2cccc(N3CCC(NCCc4cscn4)CC3)c2)cc1,93.63
3,COc1cccc(OC)c1CN1CC(=O)N(c2ccc(C)cc2)CC1C (configuration not stated),67.79
4,CC(C)C(=O)NCCc1cc2nc(-c3ccncc3)ccn2n1,-48.83
5,OCCN1CCN(CC(O)c2ccc(C(F)(F)F)cc2)CC1 (configuration not stated),-26.61
6,CN(CC1COc2ccccc2O1)C(=O)C1=NN(C)C(=O)CC1 (configuration not stated),21.15
7,CCOC(=O)CCC(=O)N1CCC(CSCc2ccco2)CC1,59.48
8,O=S(=O)(c1cccnc1)N1CCN(Cc2nc(-c3ccco3)cs2)CC1,31.36
9,Cc1cnc(CN2CCC(N(C)Cc3nnc(C4CC4)n3C)C2)cn1 (configuration not stated),8.133
10,COCCS(=O)(=O)c1ncc(CN(C)C)n1Cc1ccccc1,5.309
11,CCOCC(=O)N1C[C@@H]2CC[C@H](Oc3ccccc3)[C@@H]2C1,-14.06
12,Cc1noc(NC(=O)c2ccccc2)n1,-1.268
13,CCOCCCn1c(NC(=O)c2ccc(C)nc2)nc2ccccc21,49.04
14,O=C(CCCOc1ccccc1)N1CCCC1Cn1cccn1 (configuration not stated),-5.631
15,COCCC(=O)NCc1ccc(-c2ncncc2C(=O)N(C)C)cc1,32.24
16,CC1CCC(NS(=O)(=O)CC(=O)NC2(C(N)=O)CCCC2)CC1 (configuration not stated),-11.11
17,CC(=O)N1CCC(C(=O)NC2CCc3nccn3C2)CC1 (configuration not stated),-4.558
18,CN1CCCC1CCNC(=O)c1ccccc1-n1cc(CN)cn1 (configuration not stated),7.916
19,CC(=O)NCCC1CCCCN1S(=O)(=O)c1cccc(Cl)c1 (configuration not stated),-47.8
20,COc1ccccc1CN(Cc1cccs1)S(=O)(=O)N(C)C(C)C,41.56
21,Cc1cc(C)n(CC(=O)N2CCCCC2CCN(C)C)c(=O)n1 (configuration not stated),19.58
22,CS(=O)(=O)N1CCOCC12CCN(Cc1ccc(F)cc1)CC2.O=C(O)C(F)(F)F,10.73
23,Cl.Cl.Clc1cccc(C[C@@H]2NCCC[C@@H]2Nc2ccccc2)c1,55.37
24,O=C(C1CC1)N1CCC2(CC1)OCCO2,-14.17
